Test results: PubChem BioAssay (Tox21)
Records with an inconclusive call do not appear. A call without a number means that no potency is given here. The source made the active and inactive calls. Unless noted, calls follow the shape of the dose curve; as a rule, active = well fitted curve in the direction sought with a large enough effect in the repeat runs; inconclusive = weak or mixed curves; inactive = no such curve, though single readings can be large; an effect the other way counts as inactive or inconclusive.

Experiments:
[1] = qHTS assay to identify small molecule antagonists of the retinoid-related orphan receptor gamma (ROR-gamma) signaling pathway - cell viability counter screen (AID 1159520); also: nearly all actives have a fitted effect of over 50% in size
Procedure, shortened: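 Tet-on ROR gamma CHO cells were given compounds for 2 hr, then doxycycline hyclate at 1 uM final, and incubated 16 hr at 37 C. Viability was measured as ATP content by CellTiter-Glo luminescence.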

[2] = target: Nuclear receptor ROR-gamma (Homo sapiens) (UniProt P51449); test: qHTS assay to identify small molecule antagonists of the retinoid-related orphan receptor gamma (ROR-gamma) signaling pathway (AID 1159521; also: nearly all actives have a fitted effect of over 50% in size; also: potency is read from the fitted curve at half-maximal effect)
Procedure, shortened: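 Cells were plated, rested 4 h at 37 C, exposed to compounds for 2 h, then given 1 uM final doxycycline hyclate to induce RORγ expression. After 16 h, ONE-Glo luminescence from the ROR response element reporter was measured.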

[3] = qHTS assay to identify small molecule agonists of the AP-1 signaling pathway - cell viability counter screen (AID 1159525; calls by dose curve; also: nearly all actives have a fitted effect of over 55% in size)
Procedure, shortened: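 Same-well cytotoxicity counter screen of the Tox21 10K library in ME-180 cells. The readout is ATP-dependent luminescence after 5 h compound treatment. Data are normalised to DMSO and tetra n-octyl ammonium bromide controls.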

[4] = qHTS assay to identify small molecule agonists of the AP-1 signaling pathway (AID 1159526; calls by dose curve)
[5] = qHTS assay to identify small molecule agonists of the RXR signaling pathway - cell viability counter screen (AID 1159529); also: nearly all actives have a fitted effect of over 50% in size; also: potency is read from the fitted curve at half-maximal effect
Procedure, shortened: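 Steps: seed RXR-alpha-UAS-bla HEK 293T cells in assay medium containing 2% charcoal-stripped FBS; incubate 5 hr; add compounds in DMSO; incubate 16 hr at 37 C; after the bla read, add CellTiter-Glo and read luminescence at 30 min.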

[6] = qHTS assay to identify small molecule antagonists of the estrogen related receptor (ERR) signaling pathway from Tox21 library - cell viability counter screen (AID 1224834); also: nearly all actives have a fitted effect of over 30% in size
Procedure, shortened: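 CellTiter-Fluor fluorescence, read after 30 min at 37 C, measures viability of ERR cells. Cells plated at 2,000/well and incubated 6 h before pin-tool compound addition, then exposed 17.5 hours at 37 C.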

[7] = target: Retinoic acid receptor RXR-alpha (Homo sapiens) (UniProt P19793); test: qHTS assay to identify small molecule agonists of the RXR signaling pathway (AID 1159527; calls by dose curve; also: nearly all actives have a fitted effect of over 35% in size)
Sequence of Retinoic acid receptor RXR-alpha (Homo sapiens) (P19793 whole entry, looked up): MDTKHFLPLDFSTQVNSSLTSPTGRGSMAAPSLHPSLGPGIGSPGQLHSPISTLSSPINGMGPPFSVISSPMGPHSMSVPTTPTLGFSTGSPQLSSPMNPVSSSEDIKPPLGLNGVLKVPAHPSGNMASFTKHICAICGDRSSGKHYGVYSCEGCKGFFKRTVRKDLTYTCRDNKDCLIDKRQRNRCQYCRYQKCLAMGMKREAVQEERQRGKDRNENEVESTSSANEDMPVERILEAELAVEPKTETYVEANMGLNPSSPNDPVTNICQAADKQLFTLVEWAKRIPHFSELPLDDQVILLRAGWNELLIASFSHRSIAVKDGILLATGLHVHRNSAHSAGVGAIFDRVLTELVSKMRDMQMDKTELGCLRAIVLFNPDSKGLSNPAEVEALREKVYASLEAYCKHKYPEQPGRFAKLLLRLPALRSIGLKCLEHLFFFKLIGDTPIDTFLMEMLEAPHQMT
Procedure, shortened: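 Cells plated at 2,000/well, rested 5 hr at 37 C, pin-dosed with DMSO compound solutions, incubated 16 hr, then loaded with B/G FRET substrate for 2 hr at RT before dual-emission fluorescence reading.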

[8] = qHTS assay to identify small molecule antagonists of the retinoid acid receptor (RAR) signaling pathway - cell viability counter screen (AID 1159551); also: nearly all actives have a fitted effect of over 35% in size
Procedure, shortened: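 Cytotoxicity counter screen: ATP content quantified by CellTiter-Glo luminescence in C3RL4 cells treated 6 hr at 37 C with compound and retinol (1 uM final). Cells plated at 1,000/well and cultured overnight before dosing.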

[9] = qHTS assay to identify small molecule antagonists of the retinoic acid receptor (RAR) signaling pathway (AID 1159552; also: nearly all actives have a fitted effect of over 50% in size)
Procedure, shortened: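 Retinol at 1 uM final stimulated RARE-luciferase expression in C3RL4 cells exposed to test compounds for 6 hr at 37 C. Reduced luminescence, read 30 min after detection reagent, indicated pathway antagonism.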

[10] = qHTS assay to identify small molecule antagonists of the vitamin D receptor (VDR) signaling pathway - cell viability counter screen (AID 743225); also: nearly all actives have a fitted effect of over 50% in size
Procedure, shortened: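 HEK293T VDR-bla; cpd + 1a,25-(OH)2D3 3 nM final, 16 h 37C/5% CO2; B/G FRET substrate 2 h RT; then CellTiter-Glo 30 min RT, luminescence.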

Q: Which Potency [1] does the source give for `CCC(C)c1cc(C(C)(C)C)cc(-n2nc3ccccc3n2)c1O` (stereo not given) here?
A: Its Potency is “inactive”.

Q: What about the Potency [2] of the same compound?
A: Its Potency is “inactive”.

Q: What about the Potency [3] of the same compound?
A: The Potency was “inactive”.

Q: And the Potency [4]?
A: Its Potency is “inactive”.

Q: What about the Potency [5] of the same compound?
A: The Potency was “inactive”.

Q: What about the Potency [6] of the same compound?
A: Its Potency is “inactive”.

Q: With `COc1ccc(OC)c(C=O)c1` as the compound, how does the Potency [1] read?
A: Its Potency is “inactive”.

Q: And the Potency [2]?
A: The Potency was “inactive”.

Q: And the Potency [3]?
A: Its Potency is “inactive”.

Q: And the outcome [7]?
A: Its outcome is “inactive”.

Q: And the Potency [8]?
A: The Potency was “inactive”.

Q: What about the Potency [9] of the same compound?
A: Its Potency is “inactive”.

Q: And the Potency [6]?
A: Its Potency is “inactive”.

Q: Which Potency [1] does the source give for `CC(C)(C)C(O)C(Oc1ccc(-c2ccccc2)cc1)n1cncn1` (stereo not given) here?
A: Its Potency is “inactive”.

Q: And the Potency [2]?
A: The Potency was 27.3 µM (active).

Q: And the Potency [3]?
A: Its Potency is “inactive”.

Q: And the Potency [5]?
A: The Potency was 54.9 µM (active).

Q: Which Potency [1] does the source give for `CN(CCCC(O)c1cccnc1)N=O` (stereo not given) here?
A: Its Potency is “inactive”.

Q: What about the Potency [2] of the same compound?
A: The Potency was “inactive”.

Q: And the Potency [3]?
A: The Potency was “inactive”.

Q: What about the Potency [4] of the same compound?
A: Its Potency is “inactive”.

Q: What about the outcome [7] of the same compound?
A: The outcome was “inactive”.

Q: What about the Potency [5] of the same compound?
A: Its Potency is “inactive”.

Q: What about the Potency [8] of the same compound?
A: The Potency was “inactive”.

Q: What about the Potency [9] of the same compound?
A: Its Potency is “inactive”.

Q: What about the Potency [6] of the same compound?
A: The Potency was “inactive”.

Q: Which Potency [1] does the source give for `C=COCCCl` here?
A: The Potency was “inactive”.

Q: And the Potency [2]?
A: The Potency was “inactive”.

Q: And the Potency [3]?
A: Its Potency is “inactive”.

Q: And the Potency [4]?
A: Its Potency is “inactive”.

Q: And the outcome [7]?
A: The outcome was “inactive”.

Q: What about the Potency [5] of the same compound?
A: Its Potency is “inactive”.

Q: What about the Potency [6] of the same compound?
A: Its Potency is “inactive”.

Q: What does the source list for `CCSC(C)CC1CC(=O)C(/C(CC)=N/OC/C=C/Cl)=C(O)C1` (stereo not given)?
A: Potency [1]: inactive; Potency [2]: inactive; Potency [3]: inactive; Potency [4]: inactive; outcome [7]: inactive; Potency [8]: inactive; Potency [9]: inactive; Potency [6]: inactive

Q: For `COC(=O)N(C(=O)N1COC2(C(=O)OC)Cc3cc(Cl)ccc3C2=N1)c1ccc(OC(F)(F)F)cc1` (stereo not given), which Potency [1] is on record?
A: Its Potency is “inactive”.

Q: What about the Potency [2] of the same compound?
A: The Potency was 23.7 µM (active).

Q: And the Potency [3]?
A: The Potency was “inactive”.

Q: What about the Potency [5] of the same compound?
A: The Potency was “inactive”.

Q: What about the Potency [8] of the same compound?
A: The Potency was “inactive”.

Q: Which Potency [1] does the source give for `CCc1cc(C)cc(CC)c1-c1c(OC(=O)C(C)(C)C)n2n(c1=O)CCOCC2` here?
A: Its Potency is “inactive”.

Q: And the Potency [2]?
A: The Potency was “inactive”.

Q: What about the Potency [3] of the same compound?
A: The Potency was “inactive”.

Q: And the outcome [7]?
A: The outcome was “inactive”.

Q: And the Potency [5]?
A: The Potency was “inactive”.

Q: And the Potency [8]?
A: Its Potency is “inactive”.

Q: Which results are given for `CC(=O)c1cc(C(C)(C)C)cc2c1CCC2(C)C`?
A: Potency [10]: inactive; Potency [1]: inactive; Potency [2]: inactive; Potency [3]: inactive; Potency [5]: inactive; Potency [8]: inactive; Potency [6]: inactive

Q: Which results are given for `C[C@@H](Oc1ccc(Cl)cc1Cl)C(=O)O`?
A: Potency [1]: inactive; Potency [2]: inactive; Potency [3]: inactive; Potency [4]: inactive; Potency [5]: inactive; Potency [8]: inactive; Potency [9]: inactive; Potency [6]: inactive

Q: Which Potency [1] does the source give for `CN(CCCC(=O)c1cccnc1)N=O` here?
A: The Potency was “inactive”.

Q: And the Potency [2]?
A: Its Potency is “inactive”.

Q: And the Potency [3]?
A: The Potency was “inactive”.

Q: And the Potency [4]?
A: Its Potency is “inactive”.

Q: What about the outcome [7] of the same compound?
A: Its outcome is “inactive”.

Q: And the Potency [5]?
A: Its Potency is “inactive”.

Q: What about the Potency [6] of the same compound?
A: Its Potency is “inactive”.

Q: With `Cc1cc(Cl)ccc1O[C@H](C)C(=O)O` as the compound, how does the Potency [1] read?
A: Its Potency is “inactive”.

Q: And the Potency [2]?
A: The Potency was “inactive”.

Q: What about the Potency [3] of the same compound?
A: The Potency was “inactive”.

Q: And the Potency [4]?
A: The Potency was “inactive”.

Q: And the outcome [7]?
A: Its outcome is “inactive”.

Q: And the Potency [5]?
A: Its Potency is “inactive”.

Q: What about the Potency [8] of the same compound?
A: The Potency was “inactive”.

Q: And the Potency [6]?
A: The Potency was “inactive”.

Q: What does the source list for `SCc1ccco1`?
A: Potency [1]: inactive; Potency [2]: inactive; Potency [3]: inactive; Potency [5]: inactive; Potency [8]: inactive

Q: With `Oc1cccc(-c2ccccc2)c1` as the compound, how does the Potency [1] read?
A: Its Potency is “inactive”.

Q: And the Potency [2]?
A: The Potency was “inactive”.

Q: What about the Potency [3] of the same compound?
A: Its Potency is “inactive”.

Q: What about the outcome [7] of the same compound?
A: Its outcome is “inactive”.

Q: What about the Potency [9] of the same compound?
A: Its Potency is “inactive”.

Q: And the Potency [6]?
A: The Potency was “inactive”.

Q: Which Potency [1] does the source give for `Cl/C=C\CCl` here?
A: The Potency was “inactive”.

Q: What about the Potency [2] of the same compound?
A: Its Potency is “inactive”.

Q: What about the Potency [3] of the same compound?
A: Its Potency is “inactive”.

Q: And the Potency [4]?
A: Its Potency is “inactive”.

Q: And the outcome [7]?
A: Its outcome is “inactive”.

Q: What about the Potency [8] of the same compound?
A: The Potency was “inactive”.

Q: What about the Potency [9] of the same compound?
A: Its Potency is “inactive”.

Q: And the Potency [6]?
A: Its Potency is “inactive”.

Q: Which Potency [1] does the source give for `COCC(=O)N(c1c(C)cccc1C)[C@H](C)C(=O)OC` here?
A: Its Potency is “inactive”.

Q: What about the Potency [2] of the same compound?
A: Its Potency is “inactive”.

Q: And the Potency [3]?
A: Its Potency is “inactive”.

Q: What about the Potency [4] of the same compound?
A: The Potency was “inactive”.

Q: And the outcome [7]?
A: The outcome was “inactive”.

Q: What about the Potency [5] of the same compound?
A: The Potency was “inactive”.

Q: What about the Potency [8] of the same compound?
A: Its Potency is “inactive”.

Q: What about the Potency [9] of the same compound?
A: Its Potency is “inactive”.

Q: And the Potency [6]?
A: Its Potency is “inactive”.
